Compound activity (PubChem BioAssay)
The list is not random: actives were taken first. Their share in the collection is about 5.4%.
AHR act = human AHR activation | P35869 | AHR-responsive luciferase reporter cells, luminescence | activation, % at 5 µM | 320,000 tested, 2.5% active | AID 2796; in the data active = activation above about 47%;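 also: 0% = vehicle wells and 100% = reference agonist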
Target sequence (P35869 whole entry, looked up): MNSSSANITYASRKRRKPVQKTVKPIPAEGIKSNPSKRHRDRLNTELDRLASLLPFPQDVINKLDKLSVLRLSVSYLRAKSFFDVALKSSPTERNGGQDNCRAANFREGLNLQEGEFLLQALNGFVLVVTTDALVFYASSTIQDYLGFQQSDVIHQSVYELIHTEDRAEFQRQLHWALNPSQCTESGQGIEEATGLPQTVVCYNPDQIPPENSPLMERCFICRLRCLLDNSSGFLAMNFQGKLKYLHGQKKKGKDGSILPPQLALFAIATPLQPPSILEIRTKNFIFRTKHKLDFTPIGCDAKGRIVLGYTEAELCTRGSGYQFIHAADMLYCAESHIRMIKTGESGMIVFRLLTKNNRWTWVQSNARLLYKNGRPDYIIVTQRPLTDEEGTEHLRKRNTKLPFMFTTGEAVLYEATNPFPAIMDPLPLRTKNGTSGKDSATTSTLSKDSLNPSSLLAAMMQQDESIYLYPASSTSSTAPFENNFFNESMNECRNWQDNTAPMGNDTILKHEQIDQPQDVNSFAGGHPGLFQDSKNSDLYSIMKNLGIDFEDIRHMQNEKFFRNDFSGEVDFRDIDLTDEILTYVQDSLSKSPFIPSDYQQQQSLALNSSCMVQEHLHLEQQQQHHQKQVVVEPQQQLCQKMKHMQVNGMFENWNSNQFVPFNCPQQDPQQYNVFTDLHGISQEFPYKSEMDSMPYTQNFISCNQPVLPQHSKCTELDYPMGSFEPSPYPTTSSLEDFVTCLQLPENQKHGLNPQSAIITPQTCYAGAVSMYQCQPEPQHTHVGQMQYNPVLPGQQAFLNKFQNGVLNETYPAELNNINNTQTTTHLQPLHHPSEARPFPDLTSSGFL
FXN GAA850 act = increases GAA850 frataxin promoter reporter activity. activation, % at 6 µM. HEK293 lucGAA850 FXN promoter luciferase reporter, 24 h; percent of 10 µM SAHA response. 360,000 tested, 0.56% active;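 active = activation above the average of all compounds screened plus 3 SD, cutoff fixed separately per campaign, cut at about 7.5% in these data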;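 also: 0% = DMSO wells and 100% = 10 µM SAHA wells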
HSF1 activator = increases HSF-1 driven luciferase reporter signal. NIH3T3-HGL HSF-1 luciferase reporter, MG132, 8 h; 100% = twice DMSO control signal. activation, % at 9 µM. 300,000 tested, 1.7% active;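 active = mean replicate activation of at least 50% with a set share of replicates each reaching 50%; inconclusive = only one of those two conditions met; inactive = mean below 50% and too few replicates reaching it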;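 also: 0% = median of the neutral control wells and 100% = twice that signal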
HSF1 inh = HSF1 inhibition; NIH3T3-HGL HSE-luciferase, MG132-induced, luminescence 8 h; active compounds read low; activity change, negative = inhibition, % at 7.5 µM (by protocol); 300,000 tested, 0.77% active; AID 2098;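 active = more than half of replicate wells show activity change below -50%, luminescence cut by over half; inconclusive = some wells, but at most half, below -50%; inactive = no replicate well below -50%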;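 also: luciferase reports HSF-1 transcriptional activity via heat shock element; 0% = median of DMSO wells and -100% = zero luminescence signal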
NR0B1 inh = inhibits human nuclear receptor DAX1 | P51843 | HEK293 Gal4-DAX1 luciferase reporter, luminescence | inhibition, % at 6.75 µM | 340,000 tested, 0.99% active;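 active = inhibition above the mean over all tested compounds plus 3 SD, cut at about 4.2% in these data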;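 also: 0% = DAX1-transfected cells with DMSO and 100% = empty-vector control cells with DMSO; inhibition shows as a rise in luminescence from relieved DAX1 repression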
* = called active by the depositor; ? = inconclusive; / = no result shown.

SMILES	AHR act	FXN GAA850 act	HSF1 activator	HSF1 inh	NR0B1 inh
COCCOc1cnn(-c2cc(Oc3ccc(C)cc3)ncn2)c(=O)c1Cl	0.6	0.4	-5.7	-11.0	-0.6
O=C(Cn1nnc(-c2ccccc2)n1)N/N=C/c1cc([N+](=O)[O-])ccc1O	-0.4	-0.8	-31.4	-27.5	-1.1
COc1ccc(-c2nnc(-c3ccc(C)cc3)o2)cc1	2.1	5.5	53.4*	23.1	3.3
Cc1ccc2occ(/C=N/NC(=O)[C@@H](N)Cc3ccccc3)c(=O)c2c1	0.2	-3.1	-1.5	0.5	5.3*
C#CCNC(=O)C1=C[C@@H](C2CCCCC2)C[C@@H](OCc2ccc(CO)cc2)O1	48.1*	0.6	-4.1	6.7	-0.4
CCOc1cc(N2CCOCC2)c(OCC)cc1NC(=O)c1ccc(-n2ccnc2)c([N+](=O)[O-])c1	3.1	0.5	-19.2	-0.6	0.2
CC(NC(=O)Nc1ccc([N+](=O)[O-])cc1)C(c1cccs1)N1CCCC1 (stereo not given)	-1.2	-3.7	-2.2	1.4	-1.4
CCOC(=O)[C@@H]1CSCCS(=O)(=O)N1	/	1.7	/	/	-0.4
Cc1nnc(SCC(=O)NNC(=O)c2ccc(F)cc2)n1Cc1ccccc1	0.9	0.8	/	/	4.5*
O=C(NCC1CCCO1)c1onc(CSc2ccc(Cl)cc2)c1C(=O)O (stereo not given)	0.0	-0.2	-69.6	-61.2*	-0.8
CCOC(=O)c1ccc(NC(=O)CCn2nnc3ccccc32)cc1	3.6	-0.5	-1.0	1.1	0.1
COc1ccc(C/C(O)=C(\C#N)c2nc3ccccc3[nH]2)cc1OC	24.1	2.4	59.2*	15.3	-0.2
O=C(NN=Cc1ccc2c(c1)CCC2)c1cccc([N+](=O)[O-])c1	/	1.2	/	/	-0.6
CCOC(=O)N1CCN(S(=O)(=O)c2ccc(C(=O)NNc3nc4c(C)cc(C)cc4s3)cc2)CC1	47.5*	-2.0	-1.7	-4.7	/
CCCCNC(=S)NNC(=O)c1csc2ccccc12	1.8	1.0	130.7*	64.8	-0.9
COc1ccc(S(=O)(=O)N2CC(C)N(C(=O)N(C)C)C2C(C)C)cc1 (stereo not given)	-0.3	-0.5	-0.3	-4.8	0.0
O=C(CSc1cccs1)Nc1ccc(Cl)cc1	0.0	3.4	65.5*	38.8	4.9*
Cc1cc(=O)oc2cc(OCC(=O)N3CC[C@@]4(O)CCCC[C@H]4C3)c(Cl)cc12	-0.7	0.6	-1.6	-6.1	-1.1
Cn1c(SCc2nc3ccccc3c(=O)[nH]2)nnc1-c1ccco1	0.2	0.0	31.0	10.5	-0.8
CCOC(=O)/C(=C\c1ccccc1)C(=O)CCN1CCOCC1	/	-0.3	/	/	0.9
Cc1cccc(NC(=O)c2ccc([N+](=O)[O-])s2)c1C	1.1	0.7	55.7*	17.3	-1.8
NC(=O)CN(C/C=C/c1ccccc1)C/C=C/c1ccccc1	55.1*	0.6	1.7	-4.2	0.1
C(=NN1CCCCCC1)c1ccccc1	/	-2.0	/	/	0.3
Cn1c(SCC(=O)NCc2ccccc2)nc2ccccc21	2.9	0.1	-79.0	-73.4*	-0.7
O=C(Nc1ncc(Cc2ccccc2)s1)c1cccs1	11.3	0.8	54.7*	38.6	0.7
SMILES	AHR act	FXN GAA850 act	HSF1 activator	HSF1 inh	NR0B1 inh
CCC(=O)c1ccc(OC(=O)c2cnccn2)cc1	-0.1	-0.8	-6.3	1.9	5.0*
Cc1ccc(Cl)cc1NC(=O)C1COc2ccccc2O1 (stereo not given)	-1.3	3.1	-73.2	-63.6*	1.6
COc1ccc(C(=O)Nc2ccccc2[N+](=O)[O-])cc1S(=O)(=O)N1CCOCC1	/	-1.4	131.1*	76.0	-0.3
O=C(Nc1ccc(NC(=O)c2cccc([N+](=O)[O-])c2)cc1)c1cccc([N+](=O)[O-])c1	21.5	2.2	-6.5	2.1	0.9
Cc1cc(Cl)ccc1Nc1ncccc1C(N)=O	38.6	4.6	43.5	25.6	9.6*
COc1ccc(NC(=O)Nc2ccc(Br)c(C)c2)cc1	5.2	2.2	/	/	4.9*
O=C(/C=C/c1ccncc1)c1cc(Cl)ccc1O	15.8	0.3	59.1*	24.5	0.8
NNC(=O)c1cc2c(s1)-c1cc(Cl)ccc1SC2	64.3*	3.2	-7.8	-0.6	/
Cc1cc(C(=O)CSc2nnc(-c3ccncc3)n2-c2ccccc2)c(C)n1C	-0.8	0.5	10.6	-3.6	7.4*
O=C(/C=C/c1ccccc1)N/C(=C/c1ccccc1)C(=O)N1CCCCC1	7.8	-0.7	5.1	-6.7	1.5
COc1ccc(NC(=O)CSc2nc3ccccc3cc2Cc2ccccc2)cc1	2.3	-0.2	15.5	6.7	2.4
Cc1cccc2c(C(=O)N3CCN(c4ccccc4)CC3)cc(-c3ccncc3)nc12	16.5	-3.8	-75.4	-69.6*	0.3
COc1ccc(C2c3c(ncn(Cc4ccco4)c3=N)Oc3ccc4ccccc4c32)cc1 (stereo not given)	32.1	-0.8	69.4*	17.8	1.7
N#Cc1cc2ccccc2nc1SCC(=O)Nc1ccccc1N1CCOCC1	3.5	1.2	71.2*	23.7	1.8
Cc1ccc2nc(SCC(=O)N3CCOCC3)[nH]c2c1	24.5	0.6	17.6	10.5	0.7
Cc1cccc(OCC(=O)Nc2ccc(N3CCN(S(C)(=O)=O)CC3)cc2)c1C	-0.7	3.1	56.6*	18.9	0.7
Cn1c(C(C#N)C(=O)c2ccco2)nc2ccccc21 (stereo not given)	76.8*	5.6	37.0	16.9	1.0
C/C(O)=C(/C=Nc1ccccc1)C(=O)Nc1ccccc1	48.1*	2.5	1.6	-3.1	-0.2
COc1cccc2c(N/N=C/c3ccc(O)c(O)c3)cc(C)nc12	9.8	4.6	6.0	9.1	3.9
Cc1ccc2c(c1)c1nnc(SCC(=O)Nc3ccc(N(C)C)cc3)nc1n2CC(=O)O	10.7	-0.5	7.7	-6.1	-0.1
Cn1c(CCNC(=O)c2cccs2)nnc1SCC(=O)Nc1nc(-c2ccccc2)cs1	0.9	2.1	54.3*	11.4	1.4
O=[N+]([O-])c1cccc(C=NNc2ccc3ccccc3n2)c1O	/	-11.2	?	?	-3.7
Cc1nc2c(cc1N)nc(C)n2Cc1ccccc1	2.1	2.7	-1.7	0.3	-0.7
CCOC(=O)c1sc2c(c1C)C(c1cccs1)C1=C(CCCC1=O)N2 (stereo not given)	-0.4	0.3	79.3*	28.1	-0.4
O=C(O)c1cccc(N/N=C/c2ccc(-c3ccccc3)cc2)c1	/	6.3	-43.9	-34.4	-2.7
Cc1c(/C=N\NC(=O)C2COc3ccccc3O2)c2ccccc2n1C (stereo not given)	50.8*	0.2	-17.7	-19.1	1.1
CC1(C(=O)NCc2ccc3c(c2)OCO3)CCN1C(=O)Cc1ccc(Cl)cc1Cl (stereo not given)	/	-1.8	/	/	/
COc1ccccc1-c1ccc2c(c1)C(C)(Cc1ccccc1C#N)C(=O)N2 (stereo not given)	/	7.4	/	/	/
